Results filed as inconclusive are left out. A number with no mark means an inactive call. The source made the active and inactive calls. Calls come from the whole dose curve; as a rule, active = well fitted cell-killing curve with a large enough effect; inconclusive = small, poorly fitted or top-dose-only effect; inactive = flat fitted curve, though single readings scatter.
Experiment: Cell Viability - Renal Proximal Tubule (AID 545); note: nearly all actives have a fitted effect of over 40% in size;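 for activity change, negative = cytotoxicity: 0% = DMSO only and -100% = 100 µM tamoxifen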
Conditions: renal proximal tubule cells viability, primary cells of rat origin; series mostly up to 91.7 µM; activity change, negative = cytotoxicity: at the top concentration
Description: NIH Chemical Genomics Center [NCGC]
NIH Molecular Libraries Screening Centers Network [MLSCN]
National Institutes of Environmental Health Sciences [NIEHS]
National Toxicology Program [NTP]
We have developed a 1536-well cell-based assay for quantitative high throughput screening (qHTS) against a number of cell lines to determine in vitro cytotoxicity of small molecules. This particular assay uses the renal proximal tubule cells which are derived from normal kidney cells freshly isolated from rat.
NCGC Assay Protocol Summary:
The CellTiter-Glo luminescent cell viability assay (Promega) is a homogeneous method to measure the number of viable cells in culture. The end point readout of this assay is based on quantitation of intracellular ATP, an indicator of metabolic activity, using the luciferase reaction. Luciferase catalyzes the oxidation of beetle Luciferin to oxyluciferin and light in the presence of ATP. The luminescent signal is proportional to amount of ATP present.
Using the CellTiter-Glo luminescent cell viability assay, the amount of cellular ATP was measured in the renal proximal tubule cells with complete culture medium following compound treatment for 40 hours. The assay was performed in opaque white Kalypsys 1536-well plates. In the screen, tamoxifen and doxorubicin were used as positive controls. Library compounds were measured for their ability to cause acute toxicity in the cell line, as reflected by a decrease in intracellular ATP levels, in a concentration-dependent manner. […] AC50 values were determined from concentration-response data modeled with the standard Hill equation.
qHTS protocol for CellTiter Glo renal proximal tubule cell assay
[Step] [Parameter] [Value] [Description]
1. Reagent; 5 uL; 1000 renal proximal tubule cells/well
2. Time; 5 hr; 37 °C incubation
4. Controls; 23 nL; Tamoxifen 0.34 uM to 100 uM & Doxorubicin 0.02 nM to 100 uM
5. Time; 40 hr; 37 °C incubation
6. Reagent; 5 uL; CellTiter Glo reagent
7. Time; 20 min; Room Temperature
8. Detection; Luminescence; Viewlux plate reader
Keywords: cell viability, cytotoxicity, renal proximal tubule cells, luminescence, NTPHTS, NTPHTS_NCGC, NIEHS, EPA, DSSTox, MLSMR, MLSCN, NIH Roadmap, qHTS, NCGC
Potency is the fitted concentration of half-maximal effect.

Row | SMILES | activity change, negative = cytotoxicity | Potency
1 | CC1=NN(c2ccccc2)C(=O)C1 | 1.33% | 
2 | O=C(O)c1cc(=O)[nH]c(=O)[nH]1 | 5.8% | 
3 | CCc1cc(C(N)=S)ccn1 | -7.97% | 
4 | Cc1nnc(NS(=O)(=O)c2ccc(N)cc2)s1 | -6.39% | 
5 | Cc1noc(NS(=O)(=O)c2ccc(N)cc2)c1C | -1.89% | 
6 | NNC(=O)c1ccncc1 | -0.698% | 
7 | COc1ccc2cc3[n+](cc2c1OC)CCc1cc2c(cc1-3)OCO2 | -14.2% | 
8 | O=C(N[C@H](CO)[C@H](O)c1ccc([N+](=O)[O-])cc1)C(Cl)Cl | -9.2% | 
9 | Cc1ncc([N+](=O)[O-])n1CCO | -6.35% | 
10 | CC(=O)Oc1ccccc1C(=O)Nc1ncc([N+](=O)[O-])s1 |  | 25.1 µM (active)
11 | Cc1cc(NS(=O)(=O)c2ccc(N)cc2)no1 | -6.33% | 
12 | NC(N)=NC(N)=NCCc1ccccc1 | -15.7% | 
13 | CC[C@H](C)C(=O)O[C@H]1C[C@@H](C)C=C2C=C[C@H](C)[C@H](CC[C@@H]3C[C@@H](O)CC(=O)O3)[C@H]21 |  | 2 µM (active)
14 | CN(C)c1ccc(C(=C2C=CC(=[N+](C)C)C=C2)c2ccc(N(C)C)cc2)cc1 |  | 12.6 µM (active)
15 | C[C@]12C=CC(=O)C=C1CC[C@@H]1[C@@H]2C(=O)C[C@@]2(C)[C@H]1CC[C@]2(O)C(=O)CO | -17.8% | 
16 | Cc1ccnc2c1NC(=O)c1cccnc1N2C1CC1 | -14.9% | 
